Results from PubChem BioAssay (Tox21).
The source made the active and inactive calls. Entries that show only a call come without a potency. The call rests on the fitted dose curve; in most records, active means well fitted curve in the direction sought with a large enough effect in the repeat runs; inconclusive means weak or mixed curves; inactive means flat fitted curve, though single readings scatter.

Experiment: qHTS assay to test for compound auto fluorescence at 460 nm (blue) in HEK293 cell free culture (AID 720681)
Conditions: cell-free medium, autofluorescence 405/460 nm (blue); series mostly up to 91.3 µM
Summary of the method: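 Test compounds were pinned into cell-free culture medium (DMEM with 10% FBS) and fluorescence was read directly at Ex/Em 405/460 nm. Signals were expressed as fluorescence equivalents of triamterene, with DMSO vehicle as control.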

Row | Structure (SMILES) | Potency
1 | CCc1ccccc1O | inactive
2 | CN(C)c1cccc(O)c1 | inactive
3 | O=C1N=C(O)CN1/N=C/c1ccc(-c2ccc([N+](=O)[O-])cc2)o1 | inactive
4 | CS(=O)(=O)Nc1ccc([N+](=O)[O-])cc1Oc1ccccc1 | inactive
5 | C=C1CC[C@H](O)CC1=C/C=C1\CCC[C@]2(C)[C@@H]([C@H](C)/C=C/[C@H](C)C(C)C)CC[C@@H]12 | inactive
6 | O=[N+]([O-])c1cc(N(CCO)CCO)ccc1NCCO | inactive
7 | CCCCC(CC)COC(C)=O (centres undefined) | inactive
8 | CCCCCCCCCC(=O)O | inactive
9 | OCC#CCO | inactive
10 | Cc1cc(NS(=O)(=O)c2ccc(N)cc2)no1 | inactive
11 | CC1CC(OC(=O)c2ccccc2O)CC(C)(C)C1 (centres undefined) | inactive
12 | Oc1ccc2ccccc2c1N=Nc1ccccc1 | inactive
13 | O=C1CCCCC1 | inactive
14 | O=C(O)c1ccc([N+](=O)[O-])cc1 | inactive
15 | CC(C)n1c(/C=C/[C@@H](O)C[C@@H](O)CC(=O)O)c(-c2ccc(F)cc2)c2ccccc21 | inactive
16 | CC1COc2ccccc2N1C(=O)C(Cl)Cl (centres undefined) | inactive
17 | CCCCCCC(C)(C)S | inactive
18 | CC(=O)[C@@]1(O)CC[C@H]2[C@@H]3CCC4=CC(=O)CC[C@]4(C)[C@H]3CC[C@@]21C | inactive
19 | CC(C)NCC(O)COc1cccc2ccccc12 (centres undefined) | inactive
20 | CCCCCCCCCCC=CC1CC(=O)OC1=O (centres undefined) | inactive

Row | Structure (SMILES) | Potency
21 | O=S(=O)(Oc1ccc(Cl)cc1Cl)c1ccccc1 | inactive
22 | Cc1cc(O)cc(C)c1Cl | inactive
23 | NCCNCCNCCNCCN | inactive
24 | Cc1ccc(C(=O)O)o1 | inactive
25 | CC(C)(C)C(=O)C1C(=O)c2ccccc2C1=O | inactive
26 | CCCCOCCOCCOC(=O)CCCCC(=O)OCCOCCOCCCC | inactive
27 | OC1CCCC1 | inactive
28 | Oc1ccc2ccccc2c1 | inactive
29 | CC1=CC[C@H]2C[C@@H]1C2(C)C | inactive
30 | CC1=C(/C=C/C(C)=C/C=C/C(C)=C/CO)C(C)(C)CCC1 | inactive
31 | CCOC(=O)C1OC1c1ccccc1 (centres undefined) | inactive
32 | ClC1=C(Cl)C(Cl)(Cl)C(Cl)=C1Cl | inactive
33 | CCCCCC/C=C/CCCCCCCC(=O)O | inactive
34 | O=Nc1ccc(O)cc1 | inactive
35 | CC(C)(N=C=O)c1cccc(C(C)(C)N=C=O)c1 | inactive
36 | CN(CCOc1ccc(CC2SC(=O)NC2=O)cc1)c1ccccn1 (centres undefined) | inactive
37 | NC(=O)NNc1ccccc1 | inactive
38 | Nc1c(S(=O)(=O)O)cc(Br)c2c1C(=O)c1ccccc1C2=O | inactive
39 | CCCCCCCCCCCCOCC1CO1 (centres undefined) | inactive
